Experimental data from PubChem BioAssay (EPA / NIEHS).
Calls of active or inactive are those of the source. The calls were made as follows: active = hit-call score of the fitted dose curve at least 0.9, where 1 is the maximum; inactive = score below 0.9.

How the values were obtained:
[1] = ATG_GRE_CIS: Attagene CIS-FACTORIAL HepG2 Assay for human Glucocorticoid Response Elements (GRE) (AID 2282947); conditions: HepG2 GRE cis-reporter, Attagene multiplex mRNA; actives raise or lower the signal
How it was run: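 Read-out: fluorescent reporter-transcript fragments separated by capillary electrophoresis after RT-PCR. Transiently transfected HepG2 cells carrying cis-element-driven reporter units were dosed for 24 h; gain or loss of signal fitted against DMSO control.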

[2] = ATG_ISRE_CIS: Attagene CIS-FACTORIAL HepG2 Assay for human Interferon Regulatory Factor 1 (IRF1) binding to an Interferon-Stimulated Response Element (ISRE) (AID 2282948); conditions: HepG2 ISRE cis-reporter (Attagene), mRNA transcription readout; actives raise or lower the signal
How it was run: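 Read-out: fluorescent RT-PCR products resolved by capillary electrophoresis, reporting endogenous transcription factor activity via ISRE-driven reporter mRNA in transfected HepG2 cells dosed for 24 h; gain or loss fitted relative to DMSO.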

[3] = ATG_M_32_CIS: Attagene CIS-FACTORIAL HepG2 Assay for M32 Transcription Factor (Internal Marker) (AID 2282949); conditions: HepG2 Attagene cis-factorial M32 reporter, mRNA; actives raise or lower the signal;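 also: background control marker of the multiplexed CIS panel rather than a real target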
How it was run: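 Transient MRTU transfection of HepG2; 24 h compound treatment; TriZol RNA, oligo(dT) RT, reporter PCR, 6-FAM primer extension, HpaI cut, CE. Gain/loss of signal vs DMSO.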

[4] = ATG_M_06_CIS: Attagene CIS-FACTORIAL HepG2 Assay for M06 Transcription Factor (Internal Marker) (AID 2282950); conditions: HepG2 Attagene CIS-FACTORIAL M06 internal marker reporter; actives raise or lower the signal
How it was run: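 Measured 24 h post-dosing in transiently transfected HepG2 cells, this internal-marker endpoint reports reporter mRNA via RT-PCR with fluorescent primer extension and capillary electrophoresis. DMSO served as negative control and baseline for bidirectional fitting.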

[5] = molecular target: Hepatocyte nuclear factor 6 (Homo sapiens) (UniProt Q9UBC0); assay: ATG_HNF6_CIS: Attagene CIS-FACTORIAL HepG2 Assay for human Hepatocyte Nuclear Factor 6 (HNF6) (AID 2282952); conditions: HepG2 Attagene cis-factorial HNF6 reporter transcription; actives raise or lower the signal
Sequence of Hepatocyte nuclear factor 6 (Homo sapiens) (Q9UBC0 whole entry, looked up): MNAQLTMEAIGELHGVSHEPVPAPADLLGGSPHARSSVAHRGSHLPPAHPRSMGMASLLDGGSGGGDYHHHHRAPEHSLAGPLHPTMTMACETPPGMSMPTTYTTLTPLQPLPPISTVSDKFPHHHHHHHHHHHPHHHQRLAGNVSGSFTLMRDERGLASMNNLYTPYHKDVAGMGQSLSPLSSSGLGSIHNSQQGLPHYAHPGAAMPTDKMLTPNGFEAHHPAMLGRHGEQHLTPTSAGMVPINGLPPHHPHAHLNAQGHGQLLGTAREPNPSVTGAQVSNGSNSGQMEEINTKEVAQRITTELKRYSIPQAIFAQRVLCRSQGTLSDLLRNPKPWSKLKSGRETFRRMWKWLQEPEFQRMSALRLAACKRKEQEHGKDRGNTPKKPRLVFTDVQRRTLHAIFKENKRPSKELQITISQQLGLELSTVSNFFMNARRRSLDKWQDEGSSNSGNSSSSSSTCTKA
How it was run: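 Endogenous factor activity read in transiently transfected HepG2 via promoter-regulated reporter transcripts. RNA harvested 24 h post-dosing, reverse-transcribed, PCR-amplified, FAM-labelled, HpaI-digested and resolved by capillary electrophoresis; fitted in both directions against DMSO.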

[6] = molecular target: Heat shock factor protein 1 (Homo sapiens) (UniProt Q00613); assay: ATG_HSE_CIS: Attagene CIS-FACTORIAL HepG2 Assay for human Heat Shock Transcription Factor 1 (HSE) (AID 2282953); conditions: HepG2 HSE cis-reporter, Attagene RNA transcription; actives raise or lower the signal
Sequence of Heat shock factor protein 1 (Homo sapiens) (Q00613 whole entry, looked up): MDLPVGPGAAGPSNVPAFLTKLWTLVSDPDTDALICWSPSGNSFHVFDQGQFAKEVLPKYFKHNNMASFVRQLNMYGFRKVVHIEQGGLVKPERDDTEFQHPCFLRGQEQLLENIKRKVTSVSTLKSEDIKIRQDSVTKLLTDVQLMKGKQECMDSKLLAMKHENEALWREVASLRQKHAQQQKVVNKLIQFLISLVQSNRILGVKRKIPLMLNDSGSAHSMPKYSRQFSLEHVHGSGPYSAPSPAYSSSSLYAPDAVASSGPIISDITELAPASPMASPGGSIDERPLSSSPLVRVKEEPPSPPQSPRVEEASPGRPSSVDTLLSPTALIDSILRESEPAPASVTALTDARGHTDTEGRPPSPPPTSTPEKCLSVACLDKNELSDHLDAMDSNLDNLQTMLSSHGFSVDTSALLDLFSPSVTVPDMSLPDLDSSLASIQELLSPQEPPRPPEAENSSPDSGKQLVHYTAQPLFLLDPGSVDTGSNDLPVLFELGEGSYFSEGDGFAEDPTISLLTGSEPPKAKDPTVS
How it was run: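 Reporter mRNA induction in HepG2 is measured 24 h after dosing, using transiently transfected multiplexed cis-regulated reporter units. Signal comes from capillary electrophoresis of labelled RT-PCR products, with DMSO as negative control.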

[7] = ATG_MRE_CIS: Attagene CIS-FACTORIAL HepG2 Assay for human Metal Responsive Element (MRE) (AID 2282954); conditions: HepG2 MRE cis-reporter transcription, Attagene multiplex; actives raise or lower the signal
How it was run: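 RT-PCR/capillary electrophoresis readout of reporter mRNA, 24 h post-dosing, in HepG2 cells transfected with multiplexed cis-regulated reporter constructs. Gain or loss of signal fitted bidirectionally against DMSO baseline.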

[8] = ATG_PBREM_CIS: Attagene CIS-FACTORIAL HepG2 Assay for human Phenobarbital-responsive Enhancer Module (PBREM) (AID 2282955); conditions: HepG2 PBREM cis-reporter, Attagene multiplexed transcription; actives raise or lower the signal
How it was run: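 Endogenous transcription factor activity was read from reporter transcripts in transiently transfected human HepG2 liver cells after 24 h dosing. RT-PCR products were fluorescently labelled, HpaI-cut and sized by capillary electrophoresis; activity fitted bidirectionally against DMSO baseline.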

[9] = molecular target: Paired box protein Pax-6 (Homo sapiens) (UniProt P26367); assay: ATG_Pax6_CIS: Attagene CIS-FACTORIAL HepG2 Assay for human Paired Box 6 (PAX6) (AID 2282956); conditions: HepG2 CIS-FACTORIAL PAX6 reporter transcription, RNA readout; actives raise or lower the signal
Sequence of Paired box protein Pax-6 (Homo sapiens) (P26367 whole entry, looked up): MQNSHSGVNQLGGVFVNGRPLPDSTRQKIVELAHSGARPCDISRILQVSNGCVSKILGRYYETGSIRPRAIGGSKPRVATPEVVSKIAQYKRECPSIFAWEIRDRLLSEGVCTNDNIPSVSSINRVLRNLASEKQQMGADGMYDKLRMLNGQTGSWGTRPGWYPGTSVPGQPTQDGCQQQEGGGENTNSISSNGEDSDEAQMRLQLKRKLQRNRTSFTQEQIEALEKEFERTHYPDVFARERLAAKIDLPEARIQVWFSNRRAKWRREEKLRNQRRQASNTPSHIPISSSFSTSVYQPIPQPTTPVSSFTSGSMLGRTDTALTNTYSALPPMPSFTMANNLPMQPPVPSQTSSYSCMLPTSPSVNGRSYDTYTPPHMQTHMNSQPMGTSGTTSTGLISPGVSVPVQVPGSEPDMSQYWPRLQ
How it was run: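 Readout: reporter transcript fluorescence after RT-PCR and capillary electrophoresis. Cells: HepG2, transiently transfected with cis-regulated MRTUs. Exposure 24 h. Gain or loss of signal fitted bidirectionally relative to DMSO.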

[10] = ATG_PXRE_CIS: Attagene CIS-FACTORIAL HepG2 Assay for human Pregnane X Receptor Element (PXRE) (AID 2282957); conditions: HepG2 Attagene CIS-FACTORIAL PXRE reporter, mRNA; actives raise or lower the signal
How it was run: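 Reporter transcripts under endogenous PXR-responsive cis-regulation quantified from total RNA of transfected HepG2 cells 24 h post-dosing, via RT-PCR with fluorescent primer extension and capillary electrophoresis. Gain or loss of signal fitted against DMSO baseline.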

[11] = ATG_RORE_CIS: Attagene CIS-FACTORIAL HepG2 Assay for human RAR-related Orphan Receptor Element (RORE) (AID 2282959); conditions: HepG2 Attagene cis-factorial RORE reporter, mRNA; actives raise or lower the signal
How it was run: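 RORE reporter transcripts reflecting endogenous factor activity were read after 24 h compound exposure of transfected HepG2 cells, using reverse transcription, PCR, fluorescent labelling and capillary electrophoresis sizing. Gain or loss fitted against DMSO.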

[12] = ATG_Sox_CIS: Attagene CIS-FACTORIAL HepG2 Assay for human SRY-box transcription factor (SOX) (AID 2282960); conditions: HepG2 Attagene cis-factorial SOX reporter, mRNA; actives raise or lower the signal
How it was run: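 Reporter transcripts, measured by RT-PCR and capillary electrophoresis of labelled fragments, report endogenous SOX transcription factor activity. Transiently transfected human HepG2 cells receive chemical for 24 h; changes in either direction are fitted relative to DMSO.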

[13] = molecular target: Transcription factor Sp1 (Homo sapiens) (UniProt P08047); assay: ATG_Sp1_CIS: Attagene CIS-FACTORIAL HepG2 Assay for human Specificity Protein 1 (Sp1) (AID 2282961); conditions: HepG2 Sp1 cis-reporter transcription, actives raise or lower the signal
Sequence of Transcription factor Sp1 (Homo sapiens) (P08047 whole entry, looked up): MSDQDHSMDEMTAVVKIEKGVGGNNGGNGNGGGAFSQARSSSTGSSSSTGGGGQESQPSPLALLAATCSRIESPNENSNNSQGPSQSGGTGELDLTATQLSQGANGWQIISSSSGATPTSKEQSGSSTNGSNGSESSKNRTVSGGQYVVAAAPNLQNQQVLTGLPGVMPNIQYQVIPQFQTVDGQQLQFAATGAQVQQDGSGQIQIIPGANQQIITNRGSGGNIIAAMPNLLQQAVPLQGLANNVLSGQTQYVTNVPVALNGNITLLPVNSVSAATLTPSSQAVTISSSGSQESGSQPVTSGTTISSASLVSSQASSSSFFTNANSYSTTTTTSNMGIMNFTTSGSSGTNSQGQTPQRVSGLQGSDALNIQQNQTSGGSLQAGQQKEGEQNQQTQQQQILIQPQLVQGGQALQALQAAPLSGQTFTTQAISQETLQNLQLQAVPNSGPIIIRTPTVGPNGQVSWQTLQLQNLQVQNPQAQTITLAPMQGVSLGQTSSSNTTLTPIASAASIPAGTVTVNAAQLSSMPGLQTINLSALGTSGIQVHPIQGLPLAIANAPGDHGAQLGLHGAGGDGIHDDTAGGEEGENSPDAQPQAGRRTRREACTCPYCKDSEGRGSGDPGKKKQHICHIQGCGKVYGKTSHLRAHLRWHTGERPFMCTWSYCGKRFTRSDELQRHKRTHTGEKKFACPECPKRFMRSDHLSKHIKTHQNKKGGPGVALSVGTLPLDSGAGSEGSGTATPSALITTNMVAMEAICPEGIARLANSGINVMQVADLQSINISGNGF
How it was run: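 Read-out is reporter transcript level, measured by RT-PCR and fluorescent capillary electrophoresis after 24 h chemical treatment. System: transiently transfected HepG2 cells reporting endogenous transcription factor activity; gain or loss fitted against DMSO baseline.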

[14] = molecular target: Signal transducer and activator of transcription 3 (Homo sapiens) (UniProt P40763); assay: ATG_STAT3_CIS: Attagene CIS-FACTORIAL HepG2 Assay for human Signal Transducer and Activator of Transcription 3 (STAT3) (AID 2282963); conditions: HepG2, Attagene cis-factorial STAT3 reporter transcription; actives raise or lower the signal
Sequence of Signal transducer and activator of transcription 3 (Homo sapiens) (P40763 whole entry, looked up, the tested form may be a part): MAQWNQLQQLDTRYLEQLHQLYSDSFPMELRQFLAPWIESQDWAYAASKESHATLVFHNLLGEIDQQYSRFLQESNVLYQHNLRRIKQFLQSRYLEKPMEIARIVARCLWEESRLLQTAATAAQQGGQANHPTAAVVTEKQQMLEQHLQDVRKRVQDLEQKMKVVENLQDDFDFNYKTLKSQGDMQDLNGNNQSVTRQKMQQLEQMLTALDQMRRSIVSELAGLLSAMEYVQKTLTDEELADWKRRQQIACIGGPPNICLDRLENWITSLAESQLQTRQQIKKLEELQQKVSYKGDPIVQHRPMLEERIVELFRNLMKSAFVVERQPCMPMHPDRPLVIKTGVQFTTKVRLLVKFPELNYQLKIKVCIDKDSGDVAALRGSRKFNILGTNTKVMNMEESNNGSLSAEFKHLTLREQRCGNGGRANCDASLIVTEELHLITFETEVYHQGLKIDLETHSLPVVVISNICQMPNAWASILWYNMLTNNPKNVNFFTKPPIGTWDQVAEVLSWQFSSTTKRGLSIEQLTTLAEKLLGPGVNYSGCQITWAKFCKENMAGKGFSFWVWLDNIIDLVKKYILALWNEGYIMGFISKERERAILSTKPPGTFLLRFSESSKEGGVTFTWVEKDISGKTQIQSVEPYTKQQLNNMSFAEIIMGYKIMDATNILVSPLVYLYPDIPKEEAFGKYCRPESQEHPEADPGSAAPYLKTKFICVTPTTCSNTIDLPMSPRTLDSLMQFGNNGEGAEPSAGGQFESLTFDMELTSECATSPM
How it was run: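 Readout: fluorescent reporter mRNA fragments resolved by capillary electrophoresis. Setup: HepG2 transfected with MRTUs reporting endogenous transcription-factor activity, dosed 24 h. Gain or loss of signal fitted bidirectionally against DMSO control.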

[15] = ATG_TA_CIS: Attagene CIS-FACTORIAL HepG2 Assay for human TA Basal Promoter (AID 2282964); conditions: HepG2 Attagene CIS-factorial TA basal promoter reporter; actives raise or lower the signal
How it was run: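 Cis-factorial format in HepG2: reporters report endogenous factors, not chimeric Gal4 fusions. After 24 h treatment, reporter transcripts were measured by RT-PCR-capillary electrophoresis fluorescence, analysed bidirectionally versus DMSO.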

[16] = ATG_TCF_b_cat_CIS: Attagene CIS-FACTORIAL HepG2 Assay for human T-Cell-Factor with beta-catenin (TCF/b-cat) (AID 2282965); conditions: HepG2 TCF/beta-catenin cis-reporter transcription, actives raise or lower the signal
How it was run: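 HepG2, transient MRTU transfection, cis-element-driven reporters (endogenous TFs). 24 h compound exposure. Readout: reporter mRNA by RT-PCR + 6-FAM primer extension, HpaI digest, capillary electrophoresis. Gain/loss fit vs DMSO baseline.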

[17] = ATG_SREBP_CIS: Attagene CIS-FACTORIAL HepG2 Assay for human Sterol Regulatory Element Binding (SREBP) (AID 2282962); conditions: HepG2 Attagene cis-factorial SREBP reporter, mRNA; actives raise or lower the signal
How it was run: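 Readout: fluorescent reporter-transcript peaks resolved by capillary electrophoresis after RT-PCR. Cells were human HepG2 carrying transfected cis-promoter reporter constructs, dosed for 24 h. Gain or loss of signal was fitted against DMSO controls.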

[18] = molecular target: Hypoxia-inducible factor 1-alpha (Homo sapiens) (UniProt Q16665); assay: ATG_HIF1a_CIS: Attagene CIS-FACTORIAL HepG2 Assay for human Hypoxia Inducible Factor 1 (HIF1A) (AID 2282951); conditions: HepG2 Attagene cis-factorial HIF1a reporter transcription; actives raise or lower the signal
Sequence of Hypoxia-inducible factor 1-alpha (Homo sapiens) (Q16665 whole entry, looked up): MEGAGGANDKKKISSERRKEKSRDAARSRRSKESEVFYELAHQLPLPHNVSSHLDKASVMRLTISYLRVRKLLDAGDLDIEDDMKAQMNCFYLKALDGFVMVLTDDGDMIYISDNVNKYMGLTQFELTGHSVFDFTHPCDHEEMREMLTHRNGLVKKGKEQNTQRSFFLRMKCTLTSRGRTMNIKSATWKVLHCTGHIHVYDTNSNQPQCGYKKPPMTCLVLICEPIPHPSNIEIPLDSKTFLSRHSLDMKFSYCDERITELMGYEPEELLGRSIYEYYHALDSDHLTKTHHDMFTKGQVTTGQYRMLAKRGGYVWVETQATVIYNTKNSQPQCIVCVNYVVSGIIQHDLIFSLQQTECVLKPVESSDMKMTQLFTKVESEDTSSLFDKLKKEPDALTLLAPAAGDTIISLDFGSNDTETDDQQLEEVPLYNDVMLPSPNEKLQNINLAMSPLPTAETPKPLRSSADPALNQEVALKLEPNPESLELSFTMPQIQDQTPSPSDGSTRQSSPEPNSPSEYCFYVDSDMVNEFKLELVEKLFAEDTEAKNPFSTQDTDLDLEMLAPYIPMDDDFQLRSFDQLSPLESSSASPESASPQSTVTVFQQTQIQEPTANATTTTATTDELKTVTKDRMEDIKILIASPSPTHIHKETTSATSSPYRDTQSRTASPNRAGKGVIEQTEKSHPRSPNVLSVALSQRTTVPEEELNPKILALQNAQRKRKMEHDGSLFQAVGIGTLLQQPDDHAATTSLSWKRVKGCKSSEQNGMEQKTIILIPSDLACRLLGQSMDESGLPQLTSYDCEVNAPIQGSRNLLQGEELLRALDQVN
How it was run: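 Activity is fitted in both directions relative to DMSO. Reporter transcripts are read by RT-PCR, fluorescent primer extension and capillary electrophoresis after 24 h chemical treatment. The cells are HepG2 carrying transiently transfected cis-element-driven reporter units responding to endogenous factors.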

[19] = ATG_PPRE_CIS: Attagene CIS-FACTORIAL HepG2 Assay for human Peroxisome Proliferator-activated Response Element (PPRE) (AID 2282958); conditions: HepG2 PPRE cis-element reporter, Attagene transcription factor profiling; actives raise or lower the signal
How it was run: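 Endogenous PPRE-driven transcription is measured in HepG2 cells carrying transfected multi-reporter constructs. Reporter transcripts are quantified by RT-PCR, HpaI digestion and capillary electrophoresis 24 h after dosing. DMSO baseline, bidirectional fit.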

Measured: AC50

CS(=O)(=O)c1ccc(Cl)cc1
active: [10] 100 µM
not listed: [17] | [18] | [19]
inactive: all other assays above

CC1(C)O[C@@H]2[C@@H](CO[C@@]3(COS(N)(=O)=O)OC(C)(C)O[C@@H]23)O1
active: [10] 57.9 µM
not listed: [1] | [6] | [18] | [19]
inactive: all other assays above

O=C(O)c1cccnc1C(=O)O
not listed: [1] | [5] | [8] | [11] | [18] | [19]
inactive: all other assays above

CN(c1nccc(=O)[nH]1)C1CCN(c2nc3ccccc3n2Cc2ccc(F)cc2)CC1
active: [7] 26.7 µM | [10] 6.61 µM
not listed: [1] | [5] | [19]
inactive: all other assays above

C#CC(C)N(C)C(=O)Nc1ccc(Cl)cc1 (stereo unspecified)
active: [10] 8.86 µM
not listed: [1] | [2] | [8]
inactive: all other assays above
